Active and inactive are the calls of the source. The calls were made as follows: active = hit-call score of the fitted dose curve at least 0.9, where 1 is the maximum; inactive = score below 0.9.

This assay can be described thus: ATG_FoxO_CIS: Attagene CIS-FACTORIAL HepG2 Assay for human Forkhead box O (FoxO) (AID 2282943). The note with it: HepG2 Attagene cis-reporter, FoxO element, mRNA; actives raise or lower the signal. As for the experimental part: ATG_CIS is a cell-based, multiplexed-readout assay that uses HepG2, a human liver cell line, with measurements taken at 24 hours after chemical dosing in a 24-well plate.ATG_FoxO_CIS is one of 52 assay component(s) measured or calculated from the ATG_CIS assay. It is designed to make measurements of mRNA induction, a form of inducible reporter, as detected with fluorescence intensity signals by Reverse transcription polymerase chain reaction (RT-PCR) and Capillary electrophoresis technology.Data from the assay component ATG_FoxO_CIS was analyzed into 1 assay endpoint. This assay endpoint, ATG_FoxO_CIS, was analyzed with bidirectional fitting relative to DMSO as the negative control and baseline of activity. Using a type of inducible reporter, measures of mRNA for gain or loss-of-signal activity can be used to understand the reporter gene at the transcription factor-level as they relate to the gene FOXO1 and FOXO3. Furthermore, this assay endpoint can be referred to as a primary readout, because this assay has produced multiple assay endpoints where this one serves a reporter gene function. To generalize the intended target to other relatable targets, this assay endpoint is annotated to the dna binding intended target family, where the subfamily is forkhead box protein.
Human liver HepG2 cells are transiently transfected with multiple reporter transcription units (MRTUs) in 6-well plates using FuGene 6 reagent (Roche; 3 ml FuGene/1 mg DNA). The MRTU constructs are regulated by a cis-regulating element (promoter). […] A major difference between the CIS and TRANS system is that in CIS activities of endogenous TFs are measured, whereas the TRANS assay evaluates changes in activities of exogenous, chimeric NR-Gal4 proteins. […] At the end of 24 hour incubation, total RNA was isolated using TriZol reagent (Invitrogen). The isolated RNA is then reverse-transcribed using oligo(dT) primer and Mo-MLV reverse transcriptase (Invitrogen) with DNAse I (Ambion) treatment for 30 min. The one-tenth of the produced cDNA was amplified by PCR using Taq DNA polymerase (Invitrogen) and two reporter sequence-specific primers. The PCR products were fluorescently labeled by primer extension with 6-arboxyfluorescein (6-FAM) 5'-labeled reporter sequence-specific primer (2 min at 95 C, 20 s at 68 C and 10 min at 72 C) and these products were digested with 5U of HpaI (New England Biolabs) for 2h at 37 C. The fragments were purified using Qiaquick PCR columns (Qiagen), analyzed on an ABI 3130xL genetic analyzer (Applied Biosystems) with peak positions identified by using a set of X-rhodamine (ROX)-labeled MapMarker1000 molecular weight standards (BioVentures). The raw capillary electrophoresis data was processed using Attagraph software (Attagene).
With `CC[N+](CC)(CC(=O)Nc1c(C)cccc1C)Cc1ccccc1` (tested in a mixture with another compound), the call was inactive.
Take `CC/C=C\CCCCCO`: the call was inactive.
For `NCc1ccccc1`, the outcome was inactive.
In the case of `C=CCOC(=O)C(=C)C`, the result was inactive.
Next, `Cc1cc(O)cc(C)c1Cl`: “inactive”; `CC1(C)S[C@@H]2[C@H](NC(=O)[C@H](N)c3ccccc3)C(=O)N2[C@H]1C(=O)O`: “inactive”.
With `O=S(=O)(O)c1cccc2ccccc12`, the molecule was classed as inactive.
The result for `c1ccc2c(c1)Oc1ccccc1S2` reads “inactive”.
Next, `O=C(O)c1cc(Cl)cc(Cl)c1O`: “inactive”; `CC1=NN(c2cc(Cl)c(S(=O)(=O)O)cc2Cl)C(=O)C1N=Nc1ccc(S(=O)(=O)O)cc1` (stereo not given): “inactive”; `Clc1ccccn1`: “inactive”.
Next, `COc1ccccc1OCC(O)CO` (stereo not given): “inactive”; `C/C=C(\C)C(=O)OCC/C=C\CC`: “inactive”.
For `Cc1cc2nc3c(=O)[nH]c(=O)nc-3n(C[C@H](O)[C@H](O)[C@H](O)CO)c2cc1C`, the molecule was called inactive.
Turning to `Brc1ccc(Oc2ccc(Br)cc2)cc1`, the molecule was called inactive.
Consider `CCCCCCCCCCCCCC`, for which the result was inactive.
As to `CC(=O)OC(C)(C)Cc1ccccc1`, the molecule was called inactive.
As to `NC(=O)c1ccc(N)cc1`, the outcome was inactive.
Take `F[B-](F)(F)F`: the outcome was inactive.
As for `O=C(CC(C(=O)OC1CCCCC1)S(=O)(=O)O)OC1CCCCC1` (stereo not given), the molecule was classed as inactive.
`Cc1ccccc1S(=O)(=O)O`: the outcome was inactive.
For `C=CN1CCCCCC1=O`, the molecule was called inactive.
Regarding `CC(=O)Nc1c(I)c(NC(C)=O)c(I)c(C(=O)O)c1I`, the molecule was called inactive.
Next, `CCCCCCC1CCC(=O)O1` (stereo not given): “inactive”; `CC1=C(CC=O)C(C)(C)CCC1`: “inactive”; `CN(C)Cc1cc(C(C)(C)C)c(O)c(C(C)(C)C)c1`: “inactive”.
The result for `CC(C)CC(=O)CC(C)CC(C)C` (stereo not given) reads “inactive”; that for `O=C(C(=O)c1ccccc1)c1ccccc1`, “inactive”.
With `CCCCC(CC)COC(=O)CS` (stereo not given), the molecule was classed as inactive.
As to `c1ccc(CNc2ncnc3nc[nH]c23)cc1`, the outcome was inactive.
As for `Nc1ccc(S(=O)(=O)Nc2cnc3ccccc3n2)cc1`, the outcome was inactive.
Regarding `CCCCCCC(O)CCCCCCCCCCC(=O)OC` (stereo not given), the outcome was inactive.
For the molecule `COc1c2occc2cc2ccc(=O)oc12`, the molecule was called inactive.
The result for `CCCCCCCCCC/C=C/C1CC(=O)OC1=O` (stereo not given) reads “inactive”.
Turning to `O=C1CCCCCCCCCCCCCC1`, the result was inactive.
As to `C=C1CC[C@H]2C[C@@H]1C2(C)C`, the call was inactive.
Turning to `OCCOCCOCCOCCOCCO`, the call was inactive.
The result for `Cc1ccnc(N)c1` reads “inactive”; that for `CN(C)CCC(c1ccc(Cl)cc1)c1ccccn1` (stereo not given), “inactive”; that for `COC(=O)CCSCCC(=O)OC`, “inactive”.

Values taken from PubChem BioAssay (EPA / NIEHS).
